Results taken from PubChem BioAssay AID485314 (National Center for Advancing Translational Sciences (NCATS), 2010).
About 4,500 (1.3%) of roughly 340,000 compounds were called active. Another 5% or so got no clear call; they are omitted. The sample holds actives, similar compounds and a random draw of the others, so the mix is not that of the screen. The call rests on the fitted dose curve; in most records, active means well fitted inhibition curve with a large enough effect; inconclusive means small, poorly fitted or top-dose-only effect, or another doubt; inactive means no such curve, though single readings can be large or run the other way.

Biological target: DNA polymerase beta (Homo sapiens) (UniProt P06746)
Assay: qHTS Assay for Inhibitors of DNA Polymerase Beta
Conditions: Pol beta primer extension/strand displacement, fluorescence kinetic; series mostly up to 114 µM; activity change, negative = inhibition: at the top concentration
Source text: The base excision repair system in human cells is a target for therapeutic modulation of the response to irradiation treatment and DNA-damaging drugs. A key enzyme in this system is the bi-functional DNA polymerase known as DNA polymerase Beta (Pol Beta). The following is a homogeneous kinetic assay to study the primer extension and strand-displacement reaction catalyzed by pol beta.
A stepwise description of the 1536-well assay is shown in next Table. Three microliters of reagents (buffer in column 3 and 4 as negative control and 10 nM Pol beta in columns 1, 2, and 5-48) was dispensed into 1,536-well black solid-bottomed plate. Compounds (23 nL) were transferred via Kalypsys pin tool equipped with 1536-pin array (10 nL slotted pins, V&P Scientific, San Diego, CA). The plates were incubated for 15 min at room temperature, and 1 uL substrate (50 nM final concentration) were added to start the reaction and immediately read at 0 min read on Viewlux reader. The plate were further incubated for 10 min at room temperature, and then read on Viewlux again. Throughout the screen, reagent bottle and all liquid lines were chilled and made light-tight to minimize reagent degradation. All screening operations were performed on a fully integrated robotic system (Kalypsys, San Diego, CA) containing one RX-130 and two RX-90 anthropomorphic robotic arms (Staubli, Duncan, SC). Library plates were screened starting from the lowest and proceeding to the highest concentration, and a double-dipping step of the highest concentration was required to access higher concentrations of compounds. Vehicle-only plates, with DMSO being pin-transferred to the entire column 5-48 compound area, were inserted uniformly at the beginning and the end of each library in order to monitor for and record any shifts in the background, which can be affected by reagent dispensers or loss in enzyme activity overtime. Screening data were corrected, normalized, and concentration-effect relationships were derived by using publicly-available curve fitting algorithms developed in-house (http://ncgc.nih.gov/pub/openhts). A four parameter Hill equation was fitted to the concentration-response data by minimizing the residual error between the modeled and observed responses.
On the % scale 0 is the no-effect control and ±100 the full control effect; potency means the concentration at half of the fitted maximal effect.

| SMILES | Potency | activity change, negative = inhibition |
| --- | --- | --- |
| O=C(O)CCC(=O)N(Cc1ccccc1)Cc1ccccc1 |  | -17.8% (inactive) |
| COC(=O)c1ccc(NC(=O)CSc2n[nH]c(-c3ccccc3)n2)cc1 |  | -20% (inactive) |
| Nc1nnnn1CC(=O)N/N=C/c1ccc(-c2cccc(Cl)c2)o1 |  | -21.2% (inactive) |
| O=C(N/N=C/c1ccco1)c1ccc(C(=O)N/N=C/c2ccco2)o1 | 17.8 µM (active) |  |
| Cc1nnc(NC(=O)/C=C/c2ccco2)s1 | 31.6 µM (active) |  |
| O=C(c1cnn(-c2ccc(F)cc2)c1-n1cccc1)N1CCN(c2ccc(F)cc2)CC1 |  | 1.09% (inactive) |
| CCCNC(=S)N1CCCC(c2nc3ccccc3[nH]2)C1 (configuration not stated) |  | 32.4% (inactive) |
| CC(C)Cn1c(=O)c2ccccc2n2c(-c3cccc(Cl)c3)nnc12 |  | 23% (inactive) |
| CCS(=O)(=O)c1cc([N+](=O)[O-])c(Sc2ccccc2N)s1 |  | 18% (inactive) |
| Cc1ccc(-c2ccc(CCC(=O)O)n2-c2ccc(C(N)=O)cc2)cc1 |  | 6.21% (inactive) |
| Cc1ccc(NC(=O)C(=O)NCc2ccco2)c(C)c1 |  | 28.8% (inactive) |
| O=C(c1cc2c(s1)CCC2)N1CCN(c2ccccc2)CC1 | 17.8 µM (active) |  |
| COC(=O)c1ccccc1NC(=O)C1CCN(S(=O)(=O)c2cc(OC)ccc2OC)CC1 |  | -6.7% (inactive) |
| CC1(C)N=C(SCc2ccccc2Cl)c2ccccc2N1 |  | 22.9% (inactive) |
| CC1Cc2cc(S(=O)(=O)CCC(=O)NCc3ccc(Cl)cc3)ccc2N1C(=O)C1CC1 (configuration not stated) |  | -0.0771% (inactive) |
| COc1ccc(-n2c(C)nc3c(cnn3-c3ccc(F)cc3)c2=O)cc1 |  | 42.6% (inactive) |
| Cc1ccc(C)c(N2CCN(C(=O)Cn3nc(C)c4sc5ccccc5c4c3=O)CC2)c1 |  | 4.61% (inactive) |
| Cc1ccc(C(=O)N2CCc3cc(CNC(=O)c4ccc(Br)cc4)ccc32)cc1 |  | -1.22% (inactive) |
| CCOC(=O)Cc1csc(NC(=O)COc2ccc3c(C)cc(=O)oc3c2)n1 | 44.7 µM (active) |  |
| Cn1nc(-c2ccccc2)c(-c2ccccc2)c(C(=O)Nc2ccc(S(N)(=O)=O)cc2)c1=O |  | -0.58% (inactive) |
| CCC(=O)Nc1cccc(C(=O)OCc2cc(=O)n3nc(CC)sc3n2)c1 |  | -0.24% (inactive) |
| Cc1ccc(NC(=O)CSc2nc(CSc3ccc(C)cc3)cc(=O)[nH]2)cc1 |  | 0.354% (inactive) |
| O=C(CC(c1ccccc1)c1cc(Cl)ccc1O)NCCN1CCOCC1 (configuration not stated) |  | 4.17% (inactive) |
| Cc1cccc(CCNC(=O)c2ccc3c(c2)nc2n3CCC(C)C2)c1 (configuration not stated) |  | -17.9% (inactive) |

| SMILES | Potency | activity change, negative = inhibition |
| --- | --- | --- |
| CCOC(=O)C1=C(CC)Nc2ccccc2N=C1N |  | 9.29% (inactive) |
| Cc1cc(/C=C2\SC(=Nc3ccc(N4CCOCC4)cc3)N(C)C2=O)c(C)n1-c1cccnc1 |  | -4.4% (inactive) |
| COc1cccc(CNC(=O)CCC(=O)N2CC3CCCN3c3ccccc32)c1 (configuration not stated) |  | -2.64% (inactive) |
| COc1ccccc1NC(=O)CN1C(=O)c2ccccc2Sc2ccc(C(=O)N3CCCC3)cc21 | 50.1 µM (active) |  |
| O=C(NCc1ccco1)c1nc2ncccn2n1 |  | 11.7% (inactive) |
| CCOC(=O)C1CCN(C(c2ccc(F)cc2)c2sc3nc(-c4ccco4)nn3c2O)CC1 (configuration not stated) |  | 1.93% (inactive) |
| CC(C)c1ccc(NC(=O)Cn2ncc3ccccc32)cc1 |  | 31.7% (inactive) |
| COc1ccccc1C(=O)N/C(=C/c1ccco1)C(=O)Nc1ccc(C(=O)O)cc1 | 50.1 µM (active) |  |
| CN1c2ccc(Cl)cc2-c2nc(SCC(=O)Nc3cc(F)ccc3F)ncc2S1(=O)=O |  | 18% (inactive) |
| COc1ccc(Cl)cc1-n1c(CCC(=O)O)ccc1-c1ccc(C)cc1 |  | -1.45% (inactive) |
| COc1ccc(-n2nc(C(=O)NCCc3ccc(Cl)cc3)c3c4ccccc4n(C)c3c2=O)cc1Cl |  | 10.3% (inactive) |
| Nc1c(Cl)cc(S(N)(=O)=O)cc1S(N)(=O)=O | 25.1 µM (active) |  |
| COc1ccc2[nH]c(C(=O)Nc3ccccc3Cl)cc2c1 |  | 21.2% (inactive) |
| Cc1ccccc1-c1nnc(SCC(=O)NCc2ccc3c(c2)OCO3)n1C |  | 25% (inactive) |
| COc1ccc(C)cc1NC(=O)CNCc1cccs1 |  | 2.69% (inactive) |
| Cc1ccccc1NC(=O)CN1C(=O)N/C(=C\c2cccn2-c2cccc(C(=O)O)c2)C1=O | 2.24 µM (active) |  |
| CCN(CCCNC(=O)CSc1cc(=O)n(C)c2cc(Cl)ccc12)c1cccc(C)c1 |  | -18.6% (inactive) |
| CCC(C)(C)n1nnnc1C(c1ccc(OC)c(OC)c1)N1CCN(C(=O)c2ccco2)CC1 (configuration not stated) |  | -7.42% (inactive) |
| O=C(CS(=O)(=O)c1cccc2nsnc12)N1CCN(c2cccc(Cl)c2)CC1 |  | -19.8% (inactive) |
| Cc1csc(SCC(=O)Nc2sccc2C#N)n1 | 20 µM (active) |  |
| COc1ccccc1-c1noc(-c2ccc(NCc3ccccc3)c([N+](=O)[O-])c2)n1 |  | 16.2% (inactive) |
| Cc1ccc2cccc(NC(=O)C(C)Oc3ccc(C)c(C)c3)c2n1 (configuration not stated) |  | 14.5% (inactive) |
| Cc1c(NC(=O)C(C)(C)C)cccc1-c1nc2ccccc2s1 |  | -25.5% (inactive) |
